Compounds without any hit were thinned out: in the full panel of roughly 79,000, 15% have a hit. Calls of active or inactive are those of the source. Rule as the data show it: active = growth inhibition above about 70%; inactive = the rest.

The record followed here is PubChem BioAssay (NCI).

One experiment is described as follows: NCI Yeast Anticancer Drug Screen. Data for the sgs1 mgt1 strain (AID 161).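 Also: 0% = growth of cultures given vehicle only.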 To be noted: S. cerevisiae sgs1 mgt1 strain, at 50.0 µM, active compounds read high. Put shortly:
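Genetically altered yeast, compound exposure, growth inhibition relative to vehicle.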
Consider `CC(C)N=C(NC(C)C)SCCCCCCSC(=NC(C)C)NC(C)C`, for which the growth inhibition is 2.4% (inactive).
In the case of `CCCCCOC(=S)SSSC(=S)OCCCCC`, the growth inhibition was 22.1% (inactive).
In the case of `CCCCCCCCCCCCCCCC[N+](C)(C)CC(=O)O`, the growth inhibition is -1.4% (inactive).
For the compound `Cc1cc(C)c([O-])c(-[n+]2c(-c3ccccc3)cc(-c3ccccc3)cc2-c2ccccc2)c1`, the growth inhibition was 91% (active).
`CC(=O)NNc1ccc(Cl)cc1[N+](=O)[O-]`: the growth inhibition is 12.1% (inactive).
As to `O=C(NC(=Nc1ccccc1)SCCSC(=Nc1ccccc1)NC(=O)c1ccccc1)c1ccccc1`, the growth inhibition was 86.2% (active).
Still for that read-out and setting: in the case of `CN(C)CCCNc1ccc(O)c2c1C(=O)c1ccccc1C2=O` it was 88.2% (active); in that of `COC(=O)C(=O)C(/C=N/C(=S)NCCc1ccc(OC)c(OC)c1)=C(/O)c1ccc([N+](=O)[O-])cc1`, 19.4% (inactive); in that of `CCCC(=O)OCC1CC2C=CC1C2` (stereo not given), -18.3% (inactive).
As for `CN(NC(=O)/C(=C/c1cc(Cl)cc(Cl)c1O)NC(=O)c1ccccc1)c1cnn(-c2ccccc2)c(=O)c1Cl`, the growth inhibition is 59.1% (inactive).
Consider `CC(C)N(C(=O)CC1(O)CCCCC1)C(C)C`, for which the growth inhibition is -14.6% (inactive).
For `COC(=O)C1C(c2ccccc2)=N[C@@H](c2ccccc2)[C@H]1C(=O)OC` (stereo not given in full), the growth inhibition was 17.1% (inactive).
With `O=C1C(=Cc2ccccc2O)N=C(c2ccccc2)N1n1c(-c2ccccc2)nc2ccccc2c1=O`, the growth inhibition was 75.7% (active).
Same read-out and setting: the figure for `CCOc1ccc2c(c1)[n+]([O-])c(-c1ccc([N+](=O)[O-])cc1)c(N)[n+]2[O-]` is 96% (active); for `O=C(NCCCNCCCCNCCCNC(=O)c1cc(-c2ccccc2)nc2ccccc12)c1cc(-c2ccccc2)nc2ccccc12` it is 92.8% (active).
For the compound `CC1=C(C(=O)Nc2cccc3ccccc23)C(c2cccc([N+](=O)[O-])c2)C(C(=O)Nc2cccc3ccccc23)=C(C)N1`, the growth inhibition was 77.1% (active).
Turning to `O=C1OC(c2ccc(O)cc2)Sc2ccccc21` (stereo not given), the growth inhibition is 49.8% (inactive).
Still for that read-out and setting: in the case of `CC(C)(C)c1ccc(-c2nc3ccccc3c(=O)o2)cc1` it was 87.2% (active); in that of `O=C(N/C(=C/c1ccc(Cl)cc1Cl)c1nc2ccccc2s1)c1ccccc1`, 98.9% (active); in that of `O=C(O)C/C(=C\c1ccco1)C(=O)O`, -30.6% (inactive).
For `CN(C)Cc1cc(N=Nc2ccc(Cl)c(Cl)c2)ccc1O`, the growth inhibition was 82.7% (active).
Turning to `CC(=O)OC1C(O)C(C)OC(OC(=O)C2CCC3C(C2)OC2(CC(OC(=O)/C=C/c4ccccc4)C(C)CO2)C32CO2)C1OC1OC(C)C(O)C(O)C1O` (stereo not given), the growth inhibition was 47.1% (inactive).
The same measure, in the same setting: the figure for `O=C1c2ccccc2C(=O)c2c(/C=C\N3CCCCC3)ccnc21` is 92.6% (active); for `CCN(CC)c1ccc(NC(CC(O)c2ccccc2)c2ccccc2)cc1` (stereo not given) it is -0.8% (inactive); for `CCOC(=O)Nc1nc2ccc(SC#N)cc2s1` it is 79.8% (active).
With `CSC(SC)C(SC)SC`, the growth inhibition was 0.65% (inactive).
Turning to `N#CC(C(=O)C(=O)Nc1ccc(Cl)cc1)c1c(Cl)cccc1Cl` (stereo not given), the growth inhibition is 28.8% (inactive).
Turning to `CN(/N=C\c1cccc([N+](=O)[O-])c1)C(c1cccc([N+](=O)[O-])c1)N(C)/N=C/c1cccc([N+](=O)[O-])c1` (stereo not given), the growth inhibition is 68.5% (inactive).
Turning to `Oc1cc(Br)cc2cc(Br)cnc12`, the growth inhibition was 80.5% (active).
For `COc1ccccc1C(C)c1ccc2ccccc2c1C(=O)O` (stereo not given), the growth inhibition was 95% (active).
As for `Cc1ccnc2[nH]c3ccccc3c(=O)c12`, the growth inhibition is 65.5% (inactive).
Take `COc1cc(OC)c(/C=C\c2ccnc3ccccc23)c(OC)c1`: the growth inhibition was 84.7% (active).
Still for that read-out and setting: in the case of `COC(=O)C1(COCc2ccccc2)CCCC2OC21` (stereo not given) it was 10.4% (inactive).
With `O=[N+]([O-])/C(=C\c1cccs1)c1ccccc1`, the growth inhibition was 99.5% (active).
Same read-out and setting: the figure for `Cc1cc(C(O)(c2cc(C)c(O)c(C(=O)O)c2)c2cc(C)c(O)c(C(=O)O)c2)cc(C(=O)O)c1O` is 5.35% (inactive); for `CC(C)C(C)(C(=O)O)C(C)C` it is 5.6% (inactive); for `CN(Cc1cc(Cl)cc(Cl)c1)CC(C(=O)c1ccccc1)c1ccccc1` (stereo not given) it is 93.3% (active).
Same read-out and setting: in the case of `O=c1[nH]c(Cc2ccccc2)nc2c1sc1nc3ccccc3n12` it was -34.2% (inactive); in that of `CC(NNC(=S)N1CCCC1)c1cccnn1` (stereo not given), 88.6% (active); in that of `Cc1ccc2c(c1)C(O)(c1ccccc1)CCS2` (stereo not given), 91.8% (active).

The nature of another experiment: NCI Yeast Anticancer Drug Screen. Data for the cln2 rad14 strain (AID 165).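 Also: 0% = growth equal to vehicle treated cultures.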 To be noted: S. cerevisiae cln2 rad14 strain, at 5.0 µM (retest, dose inferred, filed as 0.5), active compounds read high. An outline of the steps: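 Growth of compound-exposed yeast (cln2 rad14 genotype) measured and expressed as inhibition relative to vehicle.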
In the case of `CC(C)N=C(NC(C)C)SCCCCCCSC(=NC(C)C)NC(C)C`, the growth inhibition is -6% (inactive).
On to `CCCCCOC(=S)SSSC(=S)OCCCCC`, for which the growth inhibition is -13% (inactive).
For `CCCCCCCCCCCCCCCC[N+](C)(C)CC(=O)O`, the growth inhibition is 2% (inactive).
With `Cc1cc(C)c([O-])c(-[n+]2c(-c3ccccc3)cc(-c3ccccc3)cc2-c2ccccc2)c1`, the growth inhibition is -8% (inactive).
On to `CC(=O)NNc1ccc(Cl)cc1[N+](=O)[O-]`, for which the growth inhibition is 5% (inactive).
On the same count and under the same terms, in the case of `O=C(NC(=Nc1ccccc1)SCCSC(=Nc1ccccc1)NC(=O)c1ccccc1)c1ccccc1` it was 5% (inactive); in that of `CN(C)CCCNc1ccc(O)c2c1C(=O)c1ccccc1C2=O`, 32% (inactive).
In the case of `COC(=O)C(=O)C(/C=N/C(=S)NCCc1ccc(OC)c(OC)c1)=C(/O)c1ccc([N+](=O)[O-])cc1`, the growth inhibition is 20% (inactive).
On to `CCCC(=O)OCC1CC2C=CC1C2` (stereo not given), for which the growth inhibition was -7% (inactive).
Same read-out and setting: in the case of `CN(NC(=O)/C(=C/c1cc(Cl)cc(Cl)c1O)NC(=O)c1ccccc1)c1cnn(-c2ccccc2)c(=O)c1Cl` it was -6% (inactive); in that of `CC(C)N(C(=O)CC1(O)CCCCC1)C(C)C`, -6% (inactive).
Turning to `COC(=O)C1C(c2ccccc2)=N[C@@H](c2ccccc2)[C@H]1C(=O)OC` (stereo not given in full), the growth inhibition was 6% (inactive).
As to `O=C1C(=Cc2ccccc2O)N=C(c2ccccc2)N1n1c(-c2ccccc2)nc2ccccc2c1=O`, the growth inhibition was 8% (inactive).
On to `CCOc1ccc2c(c1)[n+]([O-])c(-c1ccc([N+](=O)[O-])cc1)c(N)[n+]2[O-]`, for which the growth inhibition was 21% (inactive).
As to `O=C(NCCCNCCCCNCCCNC(=O)c1cc(-c2ccccc2)nc2ccccc12)c1cc(-c2ccccc2)nc2ccccc12`, the growth inhibition is 30% (inactive).
In the case of `CC1=C(C(=O)Nc2cccc3ccccc23)C(c2cccc([N+](=O)[O-])c2)C(C(=O)Nc2cccc3ccccc23)=C(C)N1`, the growth inhibition was -3% (inactive).
Turning to `O=C1OC(c2ccc(O)cc2)Sc2ccccc21` (stereo not given), the growth inhibition was 3% (inactive).
`CC(C)(C)c1ccc(-c2nc3ccccc3c(=O)o2)cc1`: the growth inhibition is -2% (inactive).
With `O=C(N/C(=C/c1ccc(Cl)cc1Cl)c1nc2ccccc2s1)c1ccccc1`, the growth inhibition was 14% (inactive).
Take `O=C(O)C/C(=C\c1ccco1)C(=O)O`: the growth inhibition is -1% (inactive).
For `CN(C)Cc1cc(N=Nc2ccc(Cl)c(Cl)c2)ccc1O`, the growth inhibition is -31% (inactive).
Take `CC(=O)OC1C(O)C(C)OC(OC(=O)C2CCC3C(C2)OC2(CC(OC(=O)/C=C/c4ccccc4)C(C)CO2)C32CO2)C1OC1OC(C)C(O)C(O)C1O` (stereo not given): the growth inhibition is 17% (inactive).
The same measure, in the same setting: in the case of `O=C1c2ccccc2C(=O)c2c(/C=C\N3CCCCC3)ccnc21` it was 38% (inactive); in that of `CCN(CC)c1ccc(NC(CC(O)c2ccccc2)c2ccccc2)cc1` (stereo not given), -5% (inactive); in that of `CCOC(=O)Nc1nc2ccc(SC#N)cc2s1`, 6% (inactive).
In the case of `CSC(SC)C(SC)SC`, the growth inhibition was 6% (inactive).
As for `N#CC(C(=O)C(=O)Nc1ccc(Cl)cc1)c1c(Cl)cccc1Cl` (stereo not given), the growth inhibition is 18% (inactive).
As for `CN(/N=C\c1cccc([N+](=O)[O-])c1)C(c1cccc([N+](=O)[O-])c1)N(C)/N=C/c1cccc([N+](=O)[O-])c1` (stereo not given), the growth inhibition is 0% (inactive).
For the compound `Oc1cc(Br)cc2cc(Br)cnc12`, the growth inhibition was 96% (active).
`COc1ccccc1C(C)c1ccc2ccccc2c1C(=O)O` (stereo not given): the growth inhibition was 7% (inactive).
Still for that read-out and setting: in the case of `Cc1ccnc2[nH]c3ccccc3c(=O)c12` it was 30% (inactive); in that of `COc1cc(OC)c(/C=C\c2ccnc3ccccc23)c(OC)c1`, 19% (inactive).
As to `COC(=O)C1(COCc2ccccc2)CCCC2OC21` (stereo not given), the growth inhibition is 19% (inactive).
As to `O=[N+]([O-])/C(=C\c1cccs1)c1ccccc1`, the growth inhibition is 75% (active).
`Cc1cc(C(O)(c2cc(C)c(O)c(C(=O)O)c2)c2cc(C)c(O)c(C(=O)O)c2)cc(C(=O)O)c1O`: the growth inhibition was 6% (inactive).
With `CC(C)C(C)(C(=O)O)C(C)C`, the growth inhibition is -3% (inactive).
As to `CN(Cc1cc(Cl)cc(Cl)c1)CC(C(=O)c1ccccc1)c1ccccc1` (stereo not given), the growth inhibition was 3% (inactive).
Regarding `O=c1[nH]c(Cc2ccccc2)nc2c1sc1nc3ccccc3n12`, the growth inhibition is 28% (inactive).
As to `CC(NNC(=S)N1CCCC1)c1cccnn1` (stereo not given), the growth inhibition was 96% (active).
In the case of `Cc1ccc2c(c1)C(O)(c1ccccc1)CCS2` (stereo not given), the growth inhibition was 16% (inactive).
